{
  "source": "PubChem BioAssay AID1851",
  "about": "(National Center for Advancing Translational Sciences (NCATS), 2009)",
  "note": "Screen size: about 16,000 compounds; about 5,700 (36%) were called active. Inconclusive results (about 24%) are left out. The list shows a part of the results. Unmarked numbers belong to inactive results. Calls follow the shape of the dose curve; as a rule, active = well fitted curve in the direction sought with a large enough effect; inconclusive = small, poorly fitted or top-dose-only effect, or effect the other way; inactive = no such curve, though single readings can be large or run the other way. % is scaled to controls: 0 for no effect and ±100 for the full control effect.",
  "data": [
    {"target": "Cytochrome P450 1A2 (Homo sapiens) (UniProt P05177)", "sequence (P05177 whole entry, looked up)": "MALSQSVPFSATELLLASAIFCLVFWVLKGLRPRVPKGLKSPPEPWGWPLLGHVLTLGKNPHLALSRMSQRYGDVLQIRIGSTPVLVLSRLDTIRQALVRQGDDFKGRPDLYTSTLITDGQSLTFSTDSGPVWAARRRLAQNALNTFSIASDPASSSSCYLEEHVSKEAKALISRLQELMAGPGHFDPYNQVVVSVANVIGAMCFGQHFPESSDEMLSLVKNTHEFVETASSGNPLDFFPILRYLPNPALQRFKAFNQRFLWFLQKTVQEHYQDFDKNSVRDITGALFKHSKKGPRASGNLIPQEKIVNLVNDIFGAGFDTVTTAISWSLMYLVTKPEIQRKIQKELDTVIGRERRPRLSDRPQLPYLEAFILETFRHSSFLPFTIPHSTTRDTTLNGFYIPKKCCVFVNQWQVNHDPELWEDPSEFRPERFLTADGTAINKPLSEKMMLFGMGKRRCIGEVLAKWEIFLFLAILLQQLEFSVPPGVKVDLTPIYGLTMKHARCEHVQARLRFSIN", "assay": "Cytochrome panel assay with activity outcomes", "conditions": "recombinant CYP, pro-luciferin dealkylation, luminescence, p450-cyp1a2; series mostly up to 57.1 µM; activity, negative = inhibition: at the top concentration", "values": [
      {"compound": "C[C@@]12CC[C@@H]3[C@H](CCC4=CC(=O)CC[C@]43C)[C@@H]1CC[C@@H]2C(=O)COS(=O)(=O)c1ccc(Br)cc1", "activity, negative = inhibition": "-3.63% [at 11.4 µM]"},
      {"compound": "CN1C2C=C3C(C#N)=C(N)C(C#N)(C#N)[C@H](c4c(F)cccc4F)[C@H]3C1CC2", "note": "(stereo partly specified)", "activity, negative = inhibition": "-20.5%"},
      {"compound": "CCN(CC)c1ccc(/C=C2/C(=O)NC(=O)N(CC3CCCO3)C2=O)cc1", "note": "(stereo unspecified)", "AC50": "12.6 µM (active)"},
      {"compound": "N#CC(=C(/N)Sc1ccccc1N)/C(C#N)=C(/N)Sc1ccccc1N", "AC50": "31.6 µM (active)"},
      {"compound": "C[Se]C[C@@H](N)C(=O)O", "AC50": "inactive"},
      {"compound": "NC[C@@H](Cc1ccccc1)P(=O)(O)O", "activity, negative = inhibition": "-9.3% [at 11.4 µM]"},
      {"compound": "OC1(c2ccc(Cl)cc2)CCN(Cc2c[nH]c3ccccc23)CC1", "AC50": "31.6 µM (active)"},
      {"compound": "CC[C@]1(C2=NCCN2)Cc2ccccc2O1", "activity, negative = inhibition": "-6.04%"},
      {"compound": "O=C(O)Cc1cnc[nH]1", "AC50": "inactive"},
      {"compound": "N[C@@H](Cn1ccc(=O)n(Cc2ccc(C(=O)O)cc2)c1=O)C(=O)O", "activity, negative = inhibition": "-15.7%"},
      {"compound": "CCCc1cc2c(n1CCO)C(C)C1CN(C(=O)c3ccccc3)C(C)(C(=O)OC)C21", "note": "(stereo unspecified)", "activity, negative = inhibition": "-19.8%"},
      {"compound": "Cc1ncsc1CCCl", "AC50": "31.6 µM (active)"},
      {"compound": "C[C@@]12CC[C@H](O)C[C@@H]1CC[C@H]1[C@@H]2C[C@@H](O)[C@]2(C)[C@@H](C3=CC(=O)OC3)CC[C@]12O", "activity, negative = inhibition": "-3.8% [at 25.6 µM]"},
      {"compound": "CO[C@@H]1CC=C2CCN3CCC4=C(CC(=O)OC4)[C@]23C1", "activity, negative = inhibition": "4.21%"},
      {"compound": "CN1CC[C@@]2(CCCN(C(=O)c3csnn3)C2)C1", "activity, negative = inhibition": "7.43%"},
      {"compound": "Cc1cc(OCC(=O)OC(C)C)c2c3c(c(=O)oc2c1)CCCC3", "AC50": "3.55 µM (active)"},
      {"compound": "CCOC(=O)c1c(NC(=O)C(c2ccccc2)c2ccccc2)sc2c1C1CCN2CC1", "activity, negative = inhibition": "-3.75%"},
      {"compound": "N#CC(C#N)=Cc1cc(O)c(O)c(O)c1", "activity, negative = inhibition": "-7.18%"},
      {"compound": "CC(C)(C)c1cc(C=C(C#N)C#N)cc(C(C)(C)C)c1O", "AC50": "10 µM (active)"},
      {"compound": "CC(=O)O[C@H]1C[C@@H](O[C@@H]2[C@H](C)O[C@H](O[C@@H]3[C@H](C)O[C@H](O[C@@H]4CC[C@@]5(C)[C@@H](CC[C@]6(C)[C@]5(C)C[C@H](O)[C@]5(C)[C@@H](C7=CC(=O)OC7)CC[C@@]56O)C4)C[C@@H]3O)C[C@@H]2O)O[C@@H](C)[C@H]1O[C@H]1O[C@@H](CO)[C@@H](O)[C@@H](O)[C@@H]1O", "activity, negative = inhibition": "0.0883% [at 25.6 µM]"},
      {"compound": "N#Cc1ccc(CN2CCC3(CC2)CCN(C(=O)Oc2ccccc2)CC3)cc1", "activity, negative = inhibition": "1.15%"},
      {"compound": "CSCC[C@@H](N)P(C)(=O)O", "activity, negative = inhibition": "-11% [at 11.4 µM]"},
      {"compound": "COc1c2c(cc3c1OCO3)CCN(C)C2", "AC50": "2 µM (active)"},
      {"compound": "C[C@@H]1OC=C2[C@@H](O)[C@H]3O[C@H]3C(=O)[C@@]23[C@H]1[C@H]1C2=C([C@@H](O)[C@H]4O[C@@H]4C2=O)[C@@H]3O[C@@H]1C", "activity, negative = inhibition": "2.27% [at 11.4 µM]"},
      {"compound": "N=C1c2ccccc2CN1NC(=O)c1ccc(Cl)cc1", "activity, negative = inhibition": "-3.35%"},
      {"compound": "N#C/C(=C\\c1ccc(O)c(O)c1)C(=O)NCCCNC(=O)/C(C#N)=C/c1ccc(O)c(O)c1", "activity, negative = inhibition": "-13.5%"}
    ]}
  ]
}
